What all share (type): functional
Experiment [1] deals with Plasmodium falciparum. In words: GSK_TCMDC: Inhibition of Plasmodium falciparum 3D7 in whole red blood cells, using parasite LDH activity as an index of growth. Test compounds present at 2uM.
Experiment [2] deals with Plasmodium falciparum. In words: GSK_TCMDC: Inhibition of Plasmodium falciparum Dd2 in whole red blood cells, using parasite LDH activity as an index of growth. Test compounds present at 2uM.
The subject of experiment [3] is HepG2. In words: GSK_TCMDC: Percent inhibition of human HepG2 cell line. Test compounds present at 10uM.

This passage reports Inhibition results from ChEMBL document CHEMBL1157539, “Thousands of chemical starting points for antimalarial lead identification” (Nature, 2010).

As a reminder, the Inhibition is the drop in the measured response relative to a control, in per cent.

Regarding `C=C(C)C1CC=C(CN2CCCC(n3ccc4cc(NC(=O)c5ccco5)ccc43)CC2)CC1` (stereo unspecified), the Inhibition in experiment [1] is recorded as 90%; in experiment [2], 95%; in experiment [3], 13%.

Turning to `Cl.N#Cc1cccc(-c2cccc(C(=O)NC3CCC(CCN4CCc5ccc(C#N)cc5CC4)CC3)c2)c1` (stereo unspecified), the results for the Inhibition in experiment [1], in experiment [2] and in experiment [3] were 99%, 57% and 31%, respectively.

For the molecule `COc1ccccc1C1CCN(C2CCC(NC(=O)/C=C/c3cccc(Cl)c3)CC2)CC1` (stereo unspecified), the Inhibition in experiment [1] is given as 92%; in experiment [2], 20%; in experiment [3] it was 54%.

For the molecule `COC(=O)CCn1c(C2CCN(CC3CCC(NC(=O)/C=C/c4ccc(Cl)c(Cl)c4)CC3)CC2)nc2ccccc21` (stereo unspecified), the Inhibition came out at 94% in experiment [1], 10% in experiment [2] and 14% in experiment [3].

For the molecule `CCc1nn2c(Nc3ccncc3)cc(C)nc2c1-c1ccccc1`, the Inhibition in experiment [1] came to 100%; in experiment [2] it was 98%; in experiment [3], 4%.

As to `CN(C)CCCNCCS(=O)(=O)c1cccc(Nc2ccc(-c3cccc(N(C)C)c3)cn2)c1`, the Inhibition is 98% in experiment [1], 0% in experiment [2] and 19% in experiment [3].

In the case of `CCN(CCCN1CCCCC1)c1cc(C)nc(Nc2ccc(C)c(F)c2)n1.O=C(O)C(F)(F)F`, the Inhibition in experiment [1] is recorded as 100%; in experiment [2], 92%; in experiment [3], 20%.

With `CN(C)C1CCN(CC#Cc2cc3ncnc(Nc4ccc(OCc5cccc(F)c5)c(Cl)c4)c3s2)CC1`, the Inhibition in experiment [1] amounted to 85%; in experiment [2] it was 5%; in experiment [3], 34%.

Turning to `N#Cc1ccc(-c2ccc(C(=O)NCCCCN3CCC(c4cn(CCO)c5ccccc45)CC3)cc2)cc1`, the Inhibition in experiment [1] was determined as 93%; in experiment [2] it was 43%; in experiment [3] it was 23%.

For `CN(C)Cc1ccc(-c2cc3ncnc(Nc4ccc(OCc5cccc(F)c5)c(Cl)c4)c3s2)[nH]1`, the Inhibition in experiment [1] is 99%; in experiment [2], 87%; in experiment [3] it was 53%.

Take `CCOc1ccc(C2CCN(CCCCNC(=O)c3ccc(NC(=O)c4ccc(Cl)cc4)cc3)CC2)c(CC)c1`: the Inhibition turned out to be 100% in experiment [1], 64% in experiment [2] and 44% in experiment [3].

On to `CCN(CCCN1CCCCC1)c1cc(C)nc(Nc2ccc(Cl)c(C(F)(F)F)c2)n1.O=C(O)C(F)(F)F`, for which the Inhibition in experiment [1] is on record as 96%; in experiment [2], 55%; in experiment [3], 43%.

`CC(C)CN1CCN(CCNc2c3ccccc3nc3ccccc23)CC1`: the Inhibition in experiment [1] was determined as 97%; in experiment [2] it was 79%; in experiment [3] it was 26%.

Regarding `Cl.NC1=NC(c2ccccc2)N(c2ccccc2)C(N)=N1` (stereo unspecified), the Inhibition in experiment [1] was found to be 96%; in experiment [2] it was 85%; in experiment [3] it was 0%.

Consider `CCN(CCNS(C)(=O)=O)c1ccc(N)c(C)c1.O.O=S(=O)(O)O`, for which the Inhibition in experiment [1] came to 91%; in experiment [2], 11%; in experiment [3] it was 0%.

On to `Cc1cc(=O)c(-c2ccc(Oc3cccc(Cl)c3)cc2)c(C)[nH]1`, for which the Inhibition amounted to 95% in experiment [1], 89% in experiment [2] and 23% in experiment [3].

`CC(C)(CN)c1cc(-c2ccc(Cl)c(O)c2)c(-c2ccncc2)o1.Cl`: the Inhibition in experiment [1] amounted to 92%; in experiment [2], 97%; in experiment [3] it was 44%.

Take `CC(C)C[C@H](NC(=O)c1ccc(OCCN2CCOCC2)cc1)C(=O)N[C@H](/C=N/NC(=O)OC(C)(C)C)CCc1ccccc1`: the Inhibition in experiment [1] is 96%; in experiment [2], 87%; in experiment [3] it was 8%.

On to `Cc1ccc(Nc2nc(C)cc(Nc3cccc(NS(C)(=O)=O)c3)n2)cc1`, for which the Inhibition in experiment [1] was 96%; in experiment [2], 8%; in experiment [3], 0%.

Take `CCCc1cc(Cc2cnc(N)nc2N)ccc1OCCCCCC(=O)OCC`: the Inhibition is listed as 97% in experiment [1], 1% in experiment [2] and 0% in experiment [3].

`O=C(Nc1ccc(OC2CCN(Cc3ccc(F)cc3)C2)c(Cl)c1)c1ccco1.O=C(O)C(F)(F)F` (stereo unspecified): the Inhibition in experiment [1] worked out at 96%; in experiment [2], 97%; in experiment [3], 9%.

In the case of `Cc1cn(CC(=O)Nc2cccc(-c3cccc(-c4nc5cccc(C)c5[nH]4)c3)c2)c(=O)[nH]c1=O`, the Inhibition worked out at 100% in experiment [1], 100% in experiment [2] and 2% in experiment [3].

On to `CN(C)c1cccc2c1nc(-c1ccc3c(c1)CCO3)n2CCNCc1ccccc1.O=C(O)C(F)(F)F`, for which the Inhibition in experiment [1] worked out at 99%; in experiment [2], 85%; in experiment [3] it was 6%.

As to `CC(C)C(=O)ONC1=NC(=N)N(OCCCOc2cc(Cl)c(Cl)cc2Cl)C(C)(C)N1`, the Inhibition was 95% in experiment [1], 96% in experiment [2] and 64% in experiment [3].

As to `C=CC(=O)Nc1ccc(Cl)cc1C(O)c1ccccc1` (stereo unspecified), the Inhibition in experiment [1] was 100%; in experiment [2], 5%; in experiment [3], 0%.

In the case of `Cl.NC1=NC(c2ccccc2)N(c2ccc(Cl)c(Cl)c2)C(N)=N1` (stereo unspecified), the Inhibition amounted to 94% in experiment [1], 0% in experiment [2] and 13% in experiment [3].

`Cl.c1ccc2c(NCCCCCCCNc3ccnc4ccccc34)ccnc2c1`: the Inhibition in experiment [1] is on record as 100%; in experiment [2], 94%; in experiment [3], 91%.

As to `COc1ccc2nccc(N(C)CC3(O)CCC(NCc4cc5c(cn4)OCCO5)CC3)c2n1.Cl` (stereo unspecified), the Inhibition is recorded as 99% in experiment [1], 14% in experiment [2] and 1% in experiment [3].

Regarding `COCn1ncc2cc(-c3cccc(NC(=O)c4csc(NC(C)=O)n4)c3)ccc21`, the Inhibition amounted to 89% in experiment [1], 68% in experiment [2] and 0% in experiment [3].

In the case of `COc1cc(C2CCN(CCCCNC(=O)c3ccc(NC(=O)c4cc(C(F)(F)F)cc(C(F)(F)F)c4)cc3)CC2)ccc1OC(C)C`, the values for the Inhibition in experiment [1], in experiment [2] and in experiment [3] were 100%, 100% and 21%, respectively.

Turning to `CCN(CC)CCCNc1nccc(N(C)c2ccc(NC(=O)Nc3cc(C(F)(F)F)ccc3F)cc2)n1.O=C(O)C(F)(F)F`, the Inhibition is reported as 94% in experiment [1], 19% in experiment [2] and 96% in experiment [3].

With `CCCC(CNC(=O)c1cc2c(Cl)cc(Cl)cc2[nH]1)CNc1cc(=O)c2ccccc2[nH]1.O=C(O)C(F)(F)F` (stereo unspecified), the Inhibition in experiment [1] is 100%; in experiment [2] it was 94%; in experiment [3], 9%.

`CCN(CC)S(=O)(=O)n1ncc2c3c(N)nc(N)nc3ccc21.Cl`: the results for the Inhibition in experiment [1], in experiment [2] and in experiment [3] were 93%, 16% and 67%, respectively.

Take `O=C(Nc1ccc(-c2ccccc2)c(OCCN2CCNCC2)c1)c1ccc(-c2ccc(Cl)cc2)cc1`: the Inhibition in experiment [1] was 96%; in experiment [2] it was 31%; in experiment [3], 92%.

Take `CCOC(=O)c1sc(C(C)Nc2ccccc2)nc1-c1ccccc1` (stereo unspecified): the Inhibition in experiment [1] is 95%; in experiment [2] it was 91%; in experiment [3], 0%.

Take `O=C(Nc1ccc(O)c(-c2nc3ccccc3[nH]2)c1)c1ccc([N+](=O)[O-])cc1`: the Inhibition in experiment [1] was 97%; in experiment [2] it was 45%; in experiment [3], 0%.

On to `O=C(O)C(F)(F)F.Oc1ccc(CCNc2nc(NCc3ccccc3-c3cccc(Cl)c3)nc(N3CCNCC3)n2)cc1`, for which the Inhibition in experiment [1] was 84%; in experiment [2], 11%; in experiment [3] it was 15%.

In the case of `CC(=O)c1sc(Cc2nc3ccccc3s2)nc1C`, the Inhibition stood at 94% in experiment [1], 88% in experiment [2] and 0% in experiment [3].

On to `CC(C)N1CCC(N(Cc2ccc(-c3ccc(Cl)cc3)cc2)C(=O)Cn2c(CCc3cccc(F)c3F)cc(=O)c3ccccc32)CC1.O=C(O)C(O)C(O)C(=O)O`, for which the Inhibition is on record as 96% in experiment [1], 73% in experiment [2] and 62% in experiment [3].

On to `COC(=O)c1cccc(CNCc2ccc(-c3ccc(-c4nc5cccc(C)c5[nH]4)s3)cc2)c1.O=C(O)C(F)(F)F`, for which the Inhibition in experiment [1] came to 100%; in experiment [2], 64%; in experiment [3], 3%.

Regarding `CCn1c(C(C)C)cc2c3c(N)nc(N)nc3ccc21`, the values for the Inhibition in experiment [1], in experiment [2] and in experiment [3] were 92%, 0% and 67%, respectively.

As for `CC(Nc1ccc2c(c1)CCC2)C(=O)Nc1cc(C(F)(F)F)ccc1N1CCOCC1` (stereo unspecified), the values for the Inhibition in experiment [1], in experiment [2] and in experiment [3] were 100%, 100% and 0%, respectively.

Consider `COc1cc(CCOc2c(C)nc(N)nc2N)cc(OC)c1OC.Cl`, for which the values for the Inhibition in experiment [1], in experiment [2] and in experiment [3] were 93%, 0% and 59%, respectively.

For `CCOCCCn1c(=N)c(C(=O)NCc2ccc(F)cc2)cc2c(=O)n3cccc(C)c3nc21`, the Inhibition was 100% in experiment [1], 40% in experiment [2] and 21% in experiment [3].

On to `COc1ccc2nccc([C@@H](O)CN3CCC(NCCOc4cccc(F)c4F)CC3)c2c1.O=C(O)C(=O)O`, for which the results for the Inhibition in experiment [1], in experiment [2] and in experiment [3] were 100%, 85% and 9%, respectively.

Regarding `O=C(NC12CC3CC(CC(C3)C1)C2)C(=O)c1c[nH]c2ccccc12`, the Inhibition is reported as 97% in experiment [1], 2% in experiment [2] and 16% in experiment [3].

`CC[C@H]1CN(CCCC(=O)c2ccccc2)CC[C@H]1CCCc1ccnc2ccc(OC(=O)c3ccccc3)cc12.O=C(O)C(=O)O`: the Inhibition in experiment [1] turned out to be 83%; in experiment [2] it was 68%; in experiment [3] it was 28%.

Consider `OCc1ccc(-c2cncc(Nc3cccc(Cl)c3)c2)cc1`, for which the Inhibition in experiment [1] amounted to 95%; in experiment [2], 100%; in experiment [3] it was 4%.

For the molecule `CC(C)CNCc1ccc(-c2ccc(CN(CCCN3CCN(C)CC3)C(=O)/C=C/c3ccccc3)cc2)cc1.O=C(O)C(F)(F)F`, the Inhibition in experiment [1] was determined as 99%; in experiment [2], 93%; in experiment [3], 57%.

Consider `N=C(N)NCCCN(Cc1ccccc1)c1ccc(Cl)cc1.O=S(=O)(O)O`, for which the figures for the Inhibition in experiment [1], in experiment [2] and in experiment [3] were 100%, 98% and 0%, respectively.

On to `CC(C)CCN(Cc1cncn1Cc1cccc(C(F)(F)F)c1)C(=O)c1cncc(-c2ccccc2)c1`, for which the Inhibition in experiment [1] is on record as 100%; in experiment [2], 4%; in experiment [3], 15%.

In the case of `Cc1cc(C(=O)N(Cc2ccc(-c3ccc(CNCCc4ccc(S(C)(=O)=O)cc4)cn3)cc2)C(C)CN(C)C)ccc1[N+](=O)[O-].O=C(O)C(F)(F)F` (stereo unspecified), the Inhibition was found to be 99% in experiment [1], 46% in experiment [2] and 17% in experiment [3].

In the case of `Br.CC1(C)NC(N)=NC(=N)N1OCCCOc1cccc2ccccc12`, the Inhibition in experiment [1] is 95%; in experiment [2], 86%; in experiment [3], 67%.

With `CCCCCCNC(=O)C1Cc2c([nH]c3ccc(C)cc23)C2(CCN(CCc3ccccc3)CC2)N1` (stereo unspecified), the Inhibition in experiment [1] worked out at 85%; in experiment [2], 24%; in experiment [3], 31%.

On to `Cc1nc(C)c(-c2ccc(C(=O)c3ccc(Cl)cc3)cc2)c(O)c1Cl`, for which the Inhibition turned out to be 98% in experiment [1], 95% in experiment [2] and 0% in experiment [3].

For `Cc1ccc(Cl)cc1NC(=O)c1c(-c2ccccc2Cl)noc1C`, the Inhibition in experiment [1] is listed as 88%; in experiment [2], 37%; in experiment [3], 9%.

As to `OC(COCc1ccc(-c2ccccc2)cc1)CN1CCCCC1` (stereo unspecified), the Inhibition is on record as 99% in experiment [1], 75% in experiment [2] and 13% in experiment [3].
